Laboratory results from PubChem BioAssay (NCATS).
Inconclusive results are not listed. Calls of active or inactive are those of the source. Calls come from the whole dose curve; as a rule, active = well fitted cell-killing curve with a large enough effect; inconclusive = small, poorly fitted or top-dose-only effect; inactive = no such curve, though single readings can be large or run the other way. Positions of bridges follow the written chain, without caps; N, C: chain ends. Non-standard residues stand in square brackets, D forms with d. Residues, ends and D or L forms follow the SMILES beside them. ξ: configuration not given here. *: point of attachment. Octanoyl(6-Me) = CCC(C)CCCCC(=O)*; ξThr(3R) = C[C@@H](O)C(N)C(=O)O; dDab = NCC[C@@H](N)C(=O)O; Dab = NCC[C@H](N)C(=O)O
% is set by controls: 0 for no effect and ±100 for the full control effect; potency is the fitted concentration of half-maximal effect.

Assay: qHTS of pediatric cancer cell lines to identify multiple opportunities for drug repurposing: Primary screen for Saos-2 cells (AID 1347097); note: nearly all actives have a fitted effect of over 40% in size
Details: Saos-2 viability, CellTiter-Glo ATP luminescence, 48 h; series mostly up to 46 µM; activity change, negative = cytotoxic: at the top concentration
Description: Drug repurposing or repositioning has been offered as a strategy for drug development in oncology programs. This approach has special potential for childhood cancers and other rare or orphan diseases, where the expected return on new drug development has been a disincentive to pharmaceuticals. […] In this project we exploit the poly-pharmacology of drugs to discover new indications via phenotypic screening of a panel of 19 well-characterized cell lines derived from solid tumors seen in children and adolescents. The goal is to identify approved drugs with previously unrecognized anticancer properties that has the potential to reveal new mechanisms and biological processes involved in carcinogenesis or drug resistance. We employed a titration-based paradigm (quantitative high-throughput screening or qHTS), where all compounds were tested at multiple concentrations for their effect on cell viability. Concentration-response curves (CRCs) were derived directly from the primary screen, and both potency and efficacy values were used to identify compounds with robust bioactivity profiles. We screened the NIH Chemical Genomics Center (NCGC) Pharmaceutical Collection (NPC) and Mechanism Interrogation Plate (MIPE) small molecule collections of approved and investigational compounds against these cell lines; and measured metabolically active cells after 48 hours of compound treatment as a proxy for cell viability. […] Assay Submitter: Nathalia J. Martinez, National Center for Advancing Translational Sciences, National Institutes of Health, Rockville, MD, USA; email: natalia.martinez@nih.gov Shen, M et al. Quantitative high-throughput phenotypic screening of pediatric cancer cell lines identifies multiple opportunities for drug repurposing. Oncotarget 2017 Dec 19;9(4):4758-4772. PMID 29435139.
The cells were obtained from University of North Carolina (UNC), Pediatric Preclinical Testing Program (PPT), and Coriell Institute (CI). qHTS cell viability assay: Cells were assayed in growth media at a density of 500-1,000 cells/well. Five microliters of cells were dispensed into 1,536-well, white, solid-bottom, TC-treated plates (Greiner Bio One) using a multidrop dispenser and incubated at 37 degrees C, 5% CO2, under a humidified atmosphere for 5 hours. Twenty-three nanoliters of compounds and controls (neutral control DMSO or positive control bortezomib at final concentration of 2.3 µM) were subsequently transferred by Kalypsys pintool. For primary screens, the MIPE collection was tested at 11-point dilutions (final concentrations range from 0.78 nM to 46 µM) and the NPC collection at 8-point dilutions (final concentrations range from 0.59 nM to 46 µM). Compounds tested in follow-up screens were assayed at 11-point dilutions. Cells were incubated for 48 hours, followed by addition of 3 µL of CellTiter-Glo (Promega). After a 15 min incubation at room temperature, samples were analyzed for luminescence intensity using a ViewLux High-throughput CCD imager equipped with clear filters.
In the case of `COc1cccc2c1C(=O)c1c(O)c3c(c(O)c1C2=O)C[C@@](O)(C(=O)CO)C[C@H]3O[C@H]1C[C@H](N)[C@H](O)[C@H](C)O1`, the Potency is reported as 1.32 µM (active). For `CC(C)c1cnn2c(NCc3ccccc3)cc(NCCCCCCN)nc12`, the Potency was 23.5 µM (active). For `CCC(C)CCCCC(=O)N[C@@H](CCN)C(=O)NC(C(=O)N[C@H](CCN)C(=O)N[C@@H]1CCNC(=O)C([C@@H](C)O)NC(=O)[C@@H](CCN)NC(=O)[C@@H](CCN)NC(=O)[C@@H](CC(C)C)NC(=O)[C@H](Cc2ccccc2)NC(=O)[C@H](CCN)NC1=O)[C@@H](C)O` (stereo partly drawn) ({Octanoyl(6-Me)}-[Dab][ξThr(3R)][dDab][dDab][Dab]F[dL][dDab][dDab][ξThr(3R)]; lactam 4-C), the “activity change, negative = cytotoxic” value was 33.4% (inactive). With `CC(C)[C@H](CO)Nc1nc(Nc2cccc(Cl)c2)c2ncn(C(C)C)c2n1` the Potency was 9.35 µM (active). In the case of `O=C(C=CC#Cc1cccc(NS(=O)(=O)c2ccccc2)c1)NO`, the Potency is reported as 2.35 µM (active). In the case of `Cc1cncc2cccc(S(=O)(=O)N3CCCN(C(=O)CN)C[C@@H]3C)c12`, the Potency is reported as 2.35 µM (active). For `CCN(CC)CCNC(=O)c1c(C)[nH]c(C=C2C(=O)Nc3ccc(F)cc32)c1C`, the Potency was 4.29 µM (active). For `OC[C@@H](O)[C@@H](O)[C@H](O)[C@@H](O)CO`, the “activity change, negative = cytotoxic” value was 39.4% (inactive). For `COC(=O)[C@@H]1CC2=CC(=O)CC[C@]2(C)[C@@]23O[C@@H]2C[C@@]2(C)[C@H](CC[C@@]24CCC(=O)O4)[C@@H]13`, the “activity change, negative = cytotoxic” value was 25.9% (inactive). With `CC[C@H]1OC(=O)[C@H](C)[C@@H](O[C@H]2C[C@@](C)(OC)[C@@H](O)[C@H](C)O2)[C@H](C)[C@@H](O[C@@H]2O[C@@H](C)C[C@H](N(C)C)[C@@H]2O)[C@](C)(O)C[C@@H](C)C(=O)[C@H](C)[C@@H](O)[C@]1(C)O` the “activity change, negative = cytotoxic” value was -9.86% (inactive). For `CCc1cnn2c(NCc3ccc[n+]([O-])c3)cc(N3CCCC[C@@H]3CCO)nc12`, the Potency was 0.0235 µM (active). In the case of `C[N+]1(C)[C@@H]2C[C@@H](OC(=O)C(O)(c3cccs3)c3cccs3)C[C@H]1[C@@H]1O[C@@H]12`, the “activity change, negative = cytotoxic” value is reported as 24.8% (inactive). With `CC(=O)OCC(=O)[C@@]1(O)CC[C@H]2[C@@H]3CCC4=CC(=O)CC[C@]4(C)[C@@H]3C(=O)C[C@@]21C` the “activity change, negative = cytotoxic” value was 13.6% (inactive). With `O=C1CSC(=O)N1C(CCc1ccncc1)COc1ccc(-c2cccc([N+](=O)[O-])c2)cc1` (stereo not given) the “activity change, negative = cytotoxic” value was 19.4% (inactive). With `C=CC(=O)Nc1cc(NC(=O)c2ccc(C)c(NC(=O)c3ccno3)c2)cc(C(F)(F)F)c1` the Potency was 18.7 µM (active). With `O=C(c1ccc(F)cc1)N1CCC[C@H](c2nc(-c3ccc(F)cc3)no2)C1` the “activity change, negative = cytotoxic” value was 13.4% (inactive). In the case of `CC[C@H]1OC(=O)[C@H](C)[C@@H](O[C@H]2C[C@@](C)(OC)[C@@H](O)[C@H](C)O2)[C@H](C)[C@@H](O[C@@H]2O[C@H](C)C[C@H](N(C)C)[C@@H]2O)[C@](C)(OC)C[C@@H](C)C(=O)[C@H](C)[C@@H](O)[C@]1(C)O`, the “activity change, negative = cytotoxic” value is reported as -14.4% (inactive). With `NC(=O)c1cccc(-c2cccc(OC(=O)NC3CCCCC3)c2)c1` the “activity change, negative = cytotoxic” value was 14.6% (inactive). For `O=C(Nc1cccc(Nc2ncc(Br)c(NCCc3cnc[nH]3)n2)c1)N1CCCC1`, the Potency was 1.05 µM (active). For `CCCCOc1ccc(C(=O)Nc2ccc(F)cc2F)cc1`, the “activity change, negative = cytotoxic” value was -8.15% (inactive). With `CC(C=CC1=C(C)CCCC1(C)C)=CC=CC(C)=CC(=O)Nc1ccc(O)cc1` the Potency was 27 µM (active). For `Oc1cc(-c2nc(-c3ccccc3)[nH]c2-c2ccncc2)ccc1Cl`, the Potency was 11.8 µM (active). In the case of `O=C(C[C@@H]1CC=CCCC(=O)O[C@H](c2ccccc2)CNC1=O)NCc1ccc(Cl)cc1`, the “activity change, negative = cytotoxic” value is reported as -5.03% (inactive). With `C=CC(=O)Nc1ccc2ncnc(Nc3ccc(OCc4cccc(F)c4)c(Cl)c3)c2c1` the Potency was 0.0296 µM (active). For `COc1ccc(CCC(=O)c2c(O)cc(O[C@@H]3O[C@H](CO)[C@@H](O)[C@H](O)[C@@H]3O[C@@H]3O[C@@H](C)[C@H](O)[C@@H](O)[C@@H]3O)cc2O)cc1O`, the “activity change, negative = cytotoxic” value was 0.307% (inactive). For `O=C1NCCc2[nH]c(-c3ccncc3)cc21`, the Potency was 4.18 µM (active). With `CCOC(=O)N1CCN([N+]([O-])=NOc2ccc([N+](=O)[O-])cc2[N+](=O)[O-])CC1` the Potency was 18.7 µM (active). For `O=C(Nc1ccc(Oc2ccnc3[nH]ccc23)c(F)c1)c1cccn(-c2ccc(F)cc2)c1=O`, the Potency was 20.9 µM (active). In the case of `Cc1cc(C(=O)NOCCO)c(Nc2ccc(I)cc2F)n(C)c1=O`, the “activity change, negative = cytotoxic” value is reported as -11% (inactive). In the case of `COc1cc([C@@H]2c3cc4c(cc3[C@H](O)[C@H]3COC(=O)[C@@H]23)OCO4)cc(OC)c1OC`, the Potency is reported as 0.118 µM (active). For `CCCNS(=O)(=O)Nc1ncnc(OCCOc2ncc(Br)cn2)c1-c1ccc(Br)cc1`, the “activity change, negative = cytotoxic” value was 10% (inactive). In the case of `CCCCCCCCCCCCc1ccc(S(=O)(=O)Nc2nncs2)cc1`, the Potency is reported as 18.7 µM (active). For `CC(=O)N1CCN(c2ccc(OCc3nn(C)c(C)c3-c3cccc4c(CCCOc5cccc6ccccc56)c(C(=O)O)n(Cc5cccnc5)c34)cc2)CC1`, the Potency was 3.72 µM (active). In the case of `C[C@](Cc1c[nH]c2ccccc12)(NC(=O)OC1C2CC3CC(C2)CC1C3)C(=O)NC[C@H](NC(=O)CCC(=O)O)c1ccccc1` (stereo not given in full), the “activity change, negative = cytotoxic” value is reported as 18.9% (inactive). With `C[C@]12C=CC(=O)N[C@@H]1CC[C@H]1[C@H]3CC[C@@H](C(=O)Nc4cc(C(F)(F)F)ccc4C(F)(F)F)[C@@]3(C)CC[C@@H]12` the Potency was 16.6 µM (active). With `Oc1ccc([C@@H]2Oc3ccc(O)cc3[C@@H]3CCC[C@@H]32)cc1` the Potency was 6.62 µM (active). In the case of `CC(=O)ON=C1C(c2c(O)[nH]c3cc(Br)ccc23)=Nc2ccccc21`, the Potency is reported as 11.8 µM (active). With `CN1[C@H]2CC(OC(=O)[C@@H](CO)c3ccccc3)C[C@H]1[C@H]1O[C@H]12` (stereo not given in full) the “activity change, negative = cytotoxic” value was 12% [at 16.1 µM] (inactive). For `Cc1ncc(-c2ccnc(Nc3ccc(S(C)(=O)=O)cc3)n2)n1C(C)C`, the Potency was 3.72 µM (active). For `c1ccc(CNc2nc(NCc3ccccc3)c3ccccc3n2)cc1`, the Potency was 18.7 µM (active).
